Where a name gives a salt, the structure may show the parent alone.
test system: LASCPC-01; test: cell viability relative to DMSO control (fraction); higher = less growth inhibition (more viable cells); settings: 2 µM; 72 h
Protocol: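 High-throughput single-dose screen in the LASCPC-01 NEPC cell line in 384-well plates. Cells were treated with each compound at 2 µM for 72 h, and viability was read by CellTiter-Glo luminescence. Values are normalised to the DMSO control (compound/DMSO) from three replicates; only the 5-HT-related subset of the 7315-compound library is given.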

SMILES | cell viability
CCC(=O)c1c(O)cc(O)cc1O [Flopropione] | 0.95
CNCC[C@@H](Oc1ccccc1C)c1ccccc1 [Atomoxetine HCl] | 1.02
CN1CC2c3ccccc3Oc3ccc(Cl)cc3C2C1 (stereo not given) [Asenapine Maleate] | 1.1
CC(CN(C)C)CN1c2ccccc2CCc2ccccc21 (stereo not given) [Trimipramine maleate] | 1.01
Nc1ccc2c(C(F)(F)F)cc(=O)oc2c1 [7-Amino-4-(trifluoromethyl)coumarin] | 0.894
CN1C2CCCC1CC(NC(=O)c1nn(C)c3ccccc13)C2 (stereo not given) [Granisetron hydrochloride] | 0.955
CCCCN1CCC(CNC(=O)c2c3n(c4ccccc24)CCCO3)CC1 [Piboserod] | 1.21
N#Cc1ccc2[nH]cc(CCCCN3CCN(c4ccc5oc(C(N)=O)cc5c4)CC3)c2c1 [Vilazodone HCl] | 0.916
CC(CN1c2ccccc2Sc2ccccc21)N(C)C (stereo not given) [Promethazine] | 1.11
COc1ccccc1N1CCN(CCN2C(=O)CC3(CCCC3)CC2=O)CC1 [BMY 7378 dihydrochloride] | 1.07
CN(C)CC(c1ccc(O)cc1)C1(O)CCCCC1 (stereo not given) [Desvenlafaxine Succinate] | 0.883
CNS(=O)(=O)CCc1ccc2[nH]cc(C3CCN(C)CC3)c2c1 [Naratriptan] | 1.03
CC(=O)c1ccc2c(c1)N(CCCN1CCC(CCO)CC1)c1ccccc1S2 [Piperacetazine] | 0.764
COc1ccccc1N1CCN(CCCNc2cc(=O)n(C)c(=O)n2C)CC1 [Urapidil] | 1.18
O=C1CC2(CCCC2)CC(=O)N1CCCCN1CCN(c2ncccn2)CC1 [Buspirone HCl] | 1.02
CN1CCC(=C2c3ccccc3C=Cc3ccccc32)CC1 [Cyproheptadine hydrochloride] | 1.14
O=c1n(CCCN2CCN(c3cccc(Cl)c3)CC2)nc2ccccn12 [Trazodone hydrochloride] | 1.04
CN(C)CCC=C1c2ccccc2C=Cc2ccccc21 [Cyclobenzaprine hydrochloride] | 0.947
O=c1ccc2ccc(OCCCCN3CCN(c4cccc5sccc45)CC3)cc2[nH]1 [Brexpiprazole] | 1.01
CC(C)COc1ccc(CNC(=O)N(Cc2ccc(F)cc2)C2CCN(C)CC2)cc1 [Pimavanserin tartrate] | 0.514

SMILES | cell viability
Cn1cc(C(=O)OCC2CCN(CCNS(C)(=O)=O)CC2)c2ccccc21 | 0.959
Cc1nc2n(c(=O)c1CCN1CCC(c3noc4cc(F)ccc34)CC1)CCCC2 [Risperidone] | 0.99
CSc1ccc2c(c1)C(N1CCN(C)CC1)Cc1ccccc1S2 (stereo not given) [Methiothepin mesylate] | 1.03
CNCCC(Oc1ccc(C(F)(F)F)cc1)c1ccccc1 (stereo not given) [Fluoxetine HCl] | 1.02
O=C1CC2(CCCC2)CC(=O)N1CCCCN1CCN(c2ncccn2)CC1 [Buspirone hydrochloride] | 1.08
Cn1ccc2cc3c(cc21)CCN3C(=O)Nc1cccnc1 | 1.06
Cc1cc2c(cc1Cl)N(C(=O)Nc1ccc(Oc3cccnc3C)nc1)CC2 | 0.0538
CN(C)C/C=C(/c1ccc(Br)cc1)c1cccnc1 [Zimelidine dihydrochloride] | 1.01
CN1[C@@H]2CC[C@H]1CC(OC(=O)c1c[nH]c3ccccc13)C2 (stereo not given in full) [3-Tropanyl-indole-3-carboxylate hydrochloride] | 1.04
CN1CCN(c2cc3c(nn2)Oc2ccccc2N3C)CC1 [Azaphen] | 0.951
O=S(=O)(c1ccccc1)c1cnc2c(N3CCNCC3)cccc2c1 | 0.879
Fc1ccc([C@@H]2CCNC[C@H]2COc2ccc3c(c2)OCO3)cc1 [Paroxetine HCl] | 1.02
CNc1nn2c(C)c(N(C)C)c(C)nc2c1S(=O)(=O)c1ccccc1 | 0.978
O=C(c1ccc(F)cc1)C1CCN(CCn2c(=O)[nH]c3ccccc3c2=O)CC1 [Ketanserin tartrate] | 0.737
Cc1ccc(Sc2ccccc2N2CCNCC2)c(C)c1 | 1.01
CN(C)CCCC1(c2ccc(F)cc2)OCc2cc(C#N)ccc21 (stereo not given) [Citalopram hydrobromide] | 1.06
CCN(CC)CCOC(=O)C(Cc1cccc2ccccc12)CC1CCCO1 (stereo not given) [Nafronyl oxalate] | 1.07
CN(C)C(=O)N[C@H]1CC[C@H](CCN2CCN(c3cccc(Cl)c3Cl)CC2)CC1 [Cariprazine] | 0.892
CC1(C)C(=O)N(CCN2CCC(C(=O)c3ccc(F)cc3)CC2)c2ccccc21 | 0.991
CN(C)[C@@H](CCOc1cccc2ccccc12)c1ccccc1 [Dapoxetine HCl] | 1.03
